# Compounds without any hit were thinned out: in the full panel of roughly 83,000, 20% have a hit.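 Compound tested at a single concentration for 48 hours in 96-well plates; a percent growth value below 10 was scored as active.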 A number with no mark means an inactive call. Calls of active or inactive are those of the source.
# System: MDA-MB-468 breast
# Assay: NCI-60 one-dose screen, 48 h (100 = growth as untreated, 0 = no growth, -100 = all killed)
# Conditions: 10 µM unless noted
row,Structure (SMILES),growth
1,C#CCn1c(-c2cccc(OCCCCl)c2)nc2c1c(=O)n(C)c(=O)n2C,71.6%
2,COc1ccc2c(c1)nc(N)c1c3cccnc3cn21,13.4%
3,CC1(C)CC[C@]2(C(N)=O)CC[C@]3(C)C(=CC[C@@H]4[C@@]5(C)C/C(=C/c6cccnc6)C(=O)C(C)(C)[C@@H]5CC[C@]43C)[C@@H]2C1,-17.1% [100 µM] (active)
4,Cc1ccc(C(F)(F)F)cc1N1CCN(C(=O)[C@H]2C[C@H]2c2ccc(C(F)(F)F)nc2)CC1,65.6%
5,Clc1ccc(-c2nc(Br)cn3ccnc23)cc1,78.9%
6,Cc1cc(C)c2c(n1)sc1c(Nc3ccc(OCc4ccccc4)cc3)ncnc12,101%
7,N#Cc1c(N)nc(Cl)c(C#N)c1C(=O)c1ccccc1,-6.56% (active)
8,NC(=O)c1cc(I)ccc1NC(=O)COc1ccc(Cl)cc1Cl,71.7%
9,CC(C)(C)c1cc(C(=O)N2CCC(C(=O)NCCN)CC2)cc(C(C)(C)C)c1,82.4%
10,COc1cccc(-c2nnc(N)o2)c1,90.3%
11,CC(C)N(CCCC#N)C(C)C,104%
12,N#Cc1c(-c2cccc(Cl)c2)cc(-c2cccc(Cl)c2)[nH]c1=O,73.2%
13,COc1ccc(C2CC(c3ccc(OC)cc3O)=NN2c2ccc(S(N)(=O)=O)cc2)cc1 (stereo not given),56%
14,N/C(=N\C(N)=N\c1nc2ccccc2s1)c1ccc(C(F)(F)F)cc1,107%
15,Cc1nn(-c2ccc(Cl)cc2)c2ncnc(N/N=C/c3cccc([N+](=O)[O-])c3)c12,117%

# — PubChem BioAssay (NCI)
